PubChem BioAssay (NCATS)
Results filed as inconclusive are left out. Active and inactive are the calls of the source. Calls follow the shape of the dose curve; as a rule, active = well fitted curve in the direction sought with a large enough effect; inconclusive = small, poorly fitted or top-dose-only effect, or another doubt; inactive = no such curve, though single readings can be large; an effect the other way counts as inactive or inconclusive.

Assays:
[1] = tested on: MKL-2; experiment: qHTS assay to identify novel small-molecules to repurpose for Merkel cell carcinoma treatment (AID 1296009); settings: MCC and control cell lines, CellTiter-Glo viability, 72 h; series mostly up to 46 µM; also: nearly all actives have a fitted effect of over 60% in size
Summary of the method: (§1)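 After compound transfer in DMSO, plates were kept 72 hr at 37 degree celsius. Luminescent ATP signal from CellTiter-Glo served as viability measure, normalized against DMSO and no-cell controls.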

[2] = tested on: NIH3T3; experiment: as above; settings: MCC and control cell lines, CellTiter-Glo viability, 72 h; at 44.8 µM (top of the series) unless noted
Summary of the method: as §1

[3] = tested on: UISO; experiment: as above; settings: MCC and control cell lines, CellTiter-Glo viability, 72 h; series mostly up to 46 µM
Summary of the method: as §1

[4] = tested on: WaGa; experiment: as above; settings: MCC and control cell lines, CellTiter-Glo viability, 72 h; series mostly up to 46 µM
Summary of the method: as §1

[5] = tested on: C33A; experiment: Primary qHTS to identify gynecologic anti-cancer compounds using libraries of approved drugs and bioactive compounds (AID 1345084); settings: Gynecologic cancer cell panel viability, ATPlite luminescence, 48 h; series mostly up to 57.5 µM; also: nearly all actives have a fitted effect of over 55% in size
Summary of the method: (§2)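 Cells, 1,000 per well, plated 16 h, then exposed 48 h at 37 C to compounds. Viability by ATPlite luminescence after 15 min at room temperature.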

[6] = tested on: CAOV3; experiment: as above; settings: Gynecologic cancer cell panel viability, ATPlite luminescence, 48 h; series mostly up to 57.5 µM
Summary of the method: as §2

[7] = tested on: CASKI; experiment: as above; settings: Gynecologic cancer cell panel viability, ATPlite luminescence, 48 h; series mostly up to 57.5 µM
Summary of the method: as §2

[8] = tested on: Es-2; experiment: as above; settings: Gynecologic cancer cell panel viability, ATPlite luminescence, 48 h; series mostly up to 57.5 µM
Summary of the method: as §2

[9] = tested on: HeLa; experiment: as above; settings: Gynecologic cancer cell panel viability, ATPlite luminescence, 48 h; series mostly up to 57.5 µM
Summary of the method: as §2

[10] = tested on: Hek293T; experiment: as above; settings: Gynecologic cancer cell panel viability, ATPlite luminescence, 48 h, control line for the selectivity index; series mostly up to 57.5 µM
Summary of the method: as §2

Measured: outcome

CC(=O)Nc1ccccc1
inactive: [1] | [2] | [3] | [4] | [5] | [6] | [7] | [8] | [9] | [10]

COc1ccccc1Oc1c(NS(=O)(=O)c2ccc(C(C)(C)C)cc2)nc(-c2ncccn2)nc1OCCO
inactive: [1] | [2] | [3] | [4] | [5] | [7] | [8] | [9] | [10]

O=C(O)c1cc(=O)c2ccccc2o1
inactive: [1] | [2] | [3] | [4] | [5] | [6] | [7] | [8] | [9] | [10]

CC(=O)N1C[C@H](O)C[C@H]1C(=O)O
inactive: [1] | [2] | [3] | [4] | [5] | [6] | [7] | [8] | [9] | [10]

NC(=O)NS(=O)(=O)c1ccc(N)cc1
inactive: [1] | [2] | [3] | [4] | [5] | [7] | [8] | [9] | [10]

CCCCCC(N)=O
inactive: [1] | [2] | [3] | [4] | [5] | [6] | [7] | [8] | [9] | [10]

O=C(O)[C@@H]1[C@H]2C[C@H]3c4[nH]c5ccccc5c4CCN3C[C@@H]2CC[C@@H]1O
inactive: [1] | [2] | [3] | [4] | [5] | [7] | [8] | [9] | [10]

Nc1ccc(C(=O)Oc2ccccc2)c(O)c1
inactive: [1] | [2] | [3] | [4] | [5] | [7] | [8] | [9] | [10]

C[n+]1ccccc1/C=N/O
inactive: [1] | [2] | [3] | [4] | [5] | [6] | [7] | [8] | [9] | [10]

OCc1ccc(Cl)cc1Cl
inactive: [1] | [2] | [3] | [4] | [5] | [7] | [8] | [9] | [10]

O=C(O)c1ccc[n+]([O-])c1
inactive: [1] | [2] | [3] | [4] | [5] | [6] | [7] | [8] | [9] | [10]

CC1(C)S[C@@H]2[C@H](N=CN3CCCCCC3)C(=O)N2[C@H]1C(=O)O
inactive: [1] | [2] | [3] | [4] | [5] | [7] | [8] | [9] | [10]

O=C1c2ccccc2S(=O)(=O)N1CCCCN1CCN(c2ncccn2)CC1
inactive: [1] | [2] | [3] | [4] | [5] | [6] | [7] | [8] | [9] | [10]

NC(=O)N[C@@H](CCC(=O)O)C(=O)O
inactive: [1] | [2] | [3] | [4] | [5] | [6] | [7] | [8] | [10]

CCCCCCCCCCCCCCCCCCO
inactive: [1] | [2] | [3] | [4] | [5] | [6] | [7] | [8] | [9] | [10]

Cc1c(NC(C)C)c(=O)n(-c2ccccc2)n1C
inactive: [1] | [2] | [3] | [4] | [5] | [7] | [8] | [9] | [10]

COc1ccc(C(=O)N2CCN(CC(=O)N3CCOCC3)CC2)cc1
inactive: [1] | [2] | [3] | [4] | [5] | [7] | [8] | [9] | [10]

Cc1c(NC(=O)c2cccnc2)c(=O)n(-c2ccccc2)n1C
inactive: [1] | [2] | [3] | [4] | [5] | [6] | [7] | [8] | [9] | [10]

CN(C(=O)c1c(O)c2ccccc2n(C)c1=O)c1ccccc1
inactive: [1] | [2] | [3] | [4] | [5] | [6] | [7] | [8] | [9] | [10]

O=c1[nH]c(=O)n([C@H]2C[C@H](O)[C@@H](CO)O2)cc1I
inactive: [1] | [2] | [4] | [5] | [7] | [8] | [9] | [10]

CC(N)CCCC(C)(C)O (stereo not given)
inactive: [1] | [2] | [3] | [4] | [5] | [6] | [7] | [8] | [9] | [10]

Cc1c(C(=O)NCCO)[n+](=O)c2ccccc2n1[O-]
inactive: [1] | [2] | [3] | [4] | [5] | [7] | [8] | [9] | [10]

CN1CCCN=C1COC(=O)C(O)(c1ccccc1)C1CCCCC1 (stereo not given)
inactive: [1] | [2] | [3] | [4] | [5] | [7] | [8] | [9] | [10]

CCN(CC)C(=O)c1cccc(C)c1
inactive: [1] | [2] | [3] | [4] | [5] | [6] | [7] | [8] | [9] | [10]

O=C(c1ccccc1)C(O)c1ccccc1 (stereo not given)
inactive: [1] | [2] | [3] | [4] | [5] | [7] | [8] | [9] | [10]

NC(N)=NS(=O)(=O)c1ccc(N)cc1
inactive: [1] | [2] | [3] | [4] | [5] | [7] | [8] | [9] | [10]

NC(=O)NC1NC(=O)NC1=O (stereo not given)
inactive: [1] | [2] | [3] | [4] | [5] | [6] | [7] | [8] | [9] | [10]

O=C(O)/C=C/c1ccc(Cn2ccnc2)cc1
inactive: [1] | [2] | [3] | [4] | [5] | [7] | [8] | [9] | [10]

NS(=O)(=O)c1cc(C2(O)NC(=O)c3ccccc32)ccc1Cl (stereo not given)
inactive: [1] | [2] | [3] | [4] | [5] | [7] | [8] | [9] | [10]

CCCCCCCC(=O)OCC(COC(=O)CCCCCCC)OC(=O)CCCCCCC
inactive: [1] | [3] | [4] | [5] | [6] | [7] | [8] | [9] | [10]

C/C=C1\[C@H]2C=C(C)C[C@]1(N)c1ccc(=O)[nH]c1C2
inactive: [1] | [3] | [4] | [5] | [6] | [7] | [8] | [9] | [10]

Cn1c([N+](=O)[O-])cnc1COC(N)=O
inactive: [1] | [3] | [4] | [5] | [6] | [7] | [8] | [9] | [10]

O=C(/C=C/c1ccccc1)OCc1ccccc1
inactive: [1] | [3] | [4] | [5] | [6] | [7] | [8] | [9] | [10]

OCC(O)CS (stereo not given)
inactive: [1] | [3] | [4] | [5] | [6] | [7] | [8] | [9] | [10]

OCCN1C[C@H](O)[C@@H](O)[C@H](O)[C@H]1CO
inactive: [1] | [3] | [4] | [5] | [6] | [7] | [8] | [9] | [10]

CC1(c2ccccc2)OC(C(=O)O)=CC1=O (stereo not given)
inactive: [1] | [3] | [4] | [5] | [6] | [7] | [8] | [9]

CC[N+](CC)(CC(=O)Nc1c(C)cccc1C)Cc1ccccc1
inactive: [1] | [3] | [4] | [5] | [6] | [7] | [8] | [9] | [10]

CCCCCCCCCCCCCCCCN
inactive: [1] | [3] | [4] | [5] | [6] | [7] | [8] | [9]

CCN(CC)CCc1nc(-c2ccccc2)no1
inactive: [1] | [3] | [4] | [5] | [6] | [7] | [8] | [9] | [10]

O[C@@H]1CO[C@H]2[C@@H]1OC[C@@H]2O
inactive: [1] | [3] | [4] | [5] | [6] | [7] | [8] | [9] | [10]

Cc1[nH]c(C)c(Cl)c(=O)c1Cl
inactive: [1] | [3] | [4] | [5] | [6] | [7] | [8] | [9] | [10]

CN[C@@H]1[C@H](O)[C@H](NC)[C@H]2O[C@@]3(O)C(=O)C[C@@H](C)O[C@H]3O[C@@H]2[C@H]1O
inactive: [1] | [3] | [4] | [5] | [6] | [7] | [8] | [9] | [10]

CC(C)NC[C@@H](O)COc1ccc(CC(N)=O)cc1
inactive: [1] | [3] | [4] | [5] | [6] | [7] | [8] | [9] | [10]

COC(=O)N/N=C/c1c[n+]([O-])c2ccccc2[n+]1[O-]
inactive: [1] | [3] | [4] | [5] | [6] | [7] | [8] | [9] | [10]

O=C(O)Cc1ccc(CCNS(=O)(=O)c2ccc(Cl)cc2)cc1
inactive: [1] | [3] | [4] | [5] | [6] | [7] | [8] | [9] | [10]

CCCCCC(C)N (stereo not given)
inactive: [1] | [3] | [4] | [5] | [6] | [7] | [8] | [9] | [10]

Nc1ccncc1N
inactive: [1] | [3] | [4] | [5] | [6] | [7] | [8] | [9] | [10]

C[C@@H](N)C(=O)O
inactive: [1] | [3] | [4] | [5] | [6] | [7] | [8] | [9] | [10]

COc1ccc(-c2cc(=O)c3c(O)cc(O[C@@H]4O[C@H](CO[C@@H]5O[C@@H](C)[C@H](O)[C@@H](O)[C@H]5O)[C@@H](O)[C@H](O)[C@H]4O)cc3o2)cc1O
inactive: [1] | [3] | [4] | [5] | [6] | [7] | [8] | [9] | [10]

NS(=O)(=O)c1ccc(C(=O)O)cc1
inactive: [1] | [3] | [4] | [5] | [6] | [7] | [8] | [9] | [10]
